Source: PubChem BioAssay (The Scripps Research Institute Molecular Screening Center)
Most compounds without a hit are left out; they make up all but 1.5% or so of the library.
sPLA2-III inh: human group III sPLA2 inhibitors, primary screen, biochemical, QFRET, BODIPY PC-A2 liposome substrate | Group 3 secretory phospholipase A2 (Homo sapiens), Q9NZ20 | QFRET BODIPY PC-A2 liposome hydrolysis, fluorescence | inhibition, % at 12.2 µM | 370,000 compounds, 0.56% hits;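 active means inhibition above mean plus 3 SD of compounds lying within the high and low control bounds, cut at about 19% in these data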
PLC-gamma1 inh: PLC-gamma1 enzyme inhibitors, primary screen, biochemical, fluorescence, purified enzyme | fluorogenic substrate | inhibition, % at 12.2 µM | 370,000 compounds, 0.84% hits | 1-phosphatidylinositol 4,5-bisphosphate phosphodiesterase gamma-1 (Homo sapiens), P19174; in the data active means inhibition above about 9.5%
PLCb3 inh: human PLC-beta3 inhibitors, primary screen, biochemical, fluorescence | inhibition, % at 12.2 µM | Purified PLC-beta3, fluorogenic substrate | 370,000 compounds, 0.18% hits | 1-phosphatidylinositol 4,5-bisphosphate phosphodiesterase beta-3 (Homo sapiens), Q01970; in the data active means inhibition above about 11%
DAGLB inhibitor: DAGLB lipase inhibitors, primary screen, biochemical, fluorescence, HTS | 340,000 compounds, 0.059% hits | AID 504411, 2011 | inhibition, % at 5.17 µM | HEK293T DAGLB membrane lysate, EnzChek fluorogenic substrate | Diacylglycerol lipase-beta (Homo sapiens), Q8NCG7; in the data active means inhibition above about 34%
Target sequence (Q8NCG7 whole entry, looked up): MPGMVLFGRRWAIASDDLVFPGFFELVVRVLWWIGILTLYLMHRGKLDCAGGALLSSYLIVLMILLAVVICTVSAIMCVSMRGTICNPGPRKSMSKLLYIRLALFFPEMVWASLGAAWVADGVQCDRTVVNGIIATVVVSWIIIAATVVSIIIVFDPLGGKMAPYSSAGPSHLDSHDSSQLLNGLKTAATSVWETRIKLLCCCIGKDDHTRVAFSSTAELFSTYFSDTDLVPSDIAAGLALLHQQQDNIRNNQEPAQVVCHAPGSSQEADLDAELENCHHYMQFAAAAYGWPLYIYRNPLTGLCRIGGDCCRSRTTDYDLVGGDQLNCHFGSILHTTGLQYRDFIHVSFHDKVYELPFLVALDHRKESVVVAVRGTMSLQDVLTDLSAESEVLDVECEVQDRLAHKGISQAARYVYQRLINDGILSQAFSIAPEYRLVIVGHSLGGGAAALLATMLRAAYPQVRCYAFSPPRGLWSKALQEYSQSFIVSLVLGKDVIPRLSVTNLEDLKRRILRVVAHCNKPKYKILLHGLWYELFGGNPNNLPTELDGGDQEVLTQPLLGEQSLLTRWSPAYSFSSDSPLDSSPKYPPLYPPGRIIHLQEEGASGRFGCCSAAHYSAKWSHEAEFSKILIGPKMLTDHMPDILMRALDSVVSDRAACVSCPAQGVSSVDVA
hGIII sPLA2 conf: human group III sPLA2 inhibitors, confirmation, biochemical, QFRET, triplicate; recombinant hGIII-sPLA2, BODIPY PC-A2 QFRET fluorescence; inhibition, % at 12.2 µM; 2,000 compounds, 34% hits; shares compounds with sPLA2-III inh;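 active means mean inhibition across triplicates above the hit cutoff set in the earlier primary screen, cut at about 19% in these data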
BODIPY interf: 535nm fluorescence optical interference, confirmation, artefact control for HGIII-sPLA2 inhibitor project, biochemical, QFRET. shares compounds with sPLA2-III inh. BODIPY FL product fluorescence interference. inhibition, % at 12.2 µM. 2,000 compounds, 8.5% hits;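 active means average inhibition above the solvent-only control mean plus 3 SD, cut at about 6% in these data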
BODIPY interf DR: 535nm fluorescence optical interference, dose response, artefact control for HGIII-sPLA2 inhibitor project, biochemical, QFRET; IC50, µM; shares compounds with sPLA2-III inh; 240 tested, under 10 active; AID 743455, 2014; BODIPY FL product fluorescence interference, cell-free;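 active means IC50 at or below 10 µM; inactive means IC50 above 10 µM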
Of the large screens only hits and unclear results are named; the others gave an inactive call (follow-up assays come after a bar, where shown).

CCC(C)NC(=S)N(CCc1ccccc1)Cc1cc2cc(OC)c(OC)cc2[nH]c1=O (stereo not drawn)	sPLA2-III inh 20 | hGIII sPLA2 conf 20 | BODIPY interf inactive
Cc1cccc(C)c1NC(=S)NC1CCCCC1	sPLA2-III inh 24 | hGIII sPLA2 conf 21 | BODIPY interf inactive
COc1cc(O)c(C(CC(=O)N2CCCC(C)C2)c2ccccc2)c(OC)c1 (stereo not drawn)	none (no result: DAGLB inhibitor)
Cc1onc(-c2c(Cl)cccc2Cl)c1C(=O)Nn1cnnc1	none
CC(C)CCNC(=S)Nc1ccccn1	none
COc1ccc(N2CCN(C(=S)Nc3cc(C)ccc3C)CC2)cc1	sPLA2-III inh 21 | hGIII sPLA2 conf inactive | BODIPY interf inactive
Cc1cc(OC[C@@H](O)CN2CCC(C(O)(c3ccccc3)c3ccccc3)CC2)ccc1Br	none (no result: DAGLB inhibitor)
CC(C)(C)c1ccc(-c2cn(C[C@H](Cc3ccccc3)n3c(=O)c4ccccc4n3Cc3ccccc3)nn2)cc1	none (no result: DAGLB inhibitor)
Cc1cc(NS(=O)(=O)c2ccc(NC(=O)CSc3nc4sc(C)c(C)c4c(=O)n3Cc3ccco3)cc2)nc(C)n1	none (no result: DAGLB inhibitor)
CCCC1CCC2(CC1)CCC2OC(=S)Nc1cccc(C(F)(F)F)c1 (stereo not drawn)	none (no result: DAGLB inhibitor)
S=C(Nc1ccc(Cl)cc1)c1nc2ccccc2[nH]1	sPLA2-III inh 30 | hGIII sPLA2 conf 36 | BODIPY interf inactive | BODIPY interf DR inactive
Cc1cccnc1NC(=S)Nc1ccc(F)cc1F	sPLA2-III inh 20 | hGIII sPLA2 conf 21 | BODIPY interf inactive
COC(=O)[C@]12C[C@H](CC(=O)N3CCSCC3)C(=O)N(Cc3ccco3)C1=C[C@H](C1CCCC1)O[C@@H]2C	none (no result: DAGLB inhibitor)
Cc1ccc(C)c(NC(=S)Nc2ncccc2C)c1	sPLA2-III inh 19 | hGIII sPLA2 conf inactive | BODIPY interf inactive
CC(C)(C)OC(=O)/C=C/[C@H](CCCCl)Sc1ccc(C(C)(C)C)cc1	none (no result: DAGLB inhibitor)
COc1cccc(C(=O)NNC(=O)c2ccc3ccccc3c2O)c1	sPLA2-III inh 24.6 | hGIII sPLA2 conf inactive | BODIPY interf inactive
Nn1c(SCC(=O)Nc2ccc(OCc3ccccc3)cc2)nnc1-c1cc(-c2ccc(Cl)cc2)n[nH]1	none (no result: DAGLB inhibitor)
CC1(C)CC(=O)C=C(Nc2ccc(Br)cn2)C1	sPLA2-III inh 21 | hGIII sPLA2 conf inactive | BODIPY interf inactive
O=S(=O)(Nc1ccc(C(O)(C(F)(F)F)C(F)(F)F)cc1)c1cccs1	none (no result: DAGLB inhibitor)
C[N+]1(CC2COC3(CCCCC3)O2)CCCC1 (stereo not drawn)	sPLA2-III inh 24.2 | hGIII sPLA2 conf inactive | BODIPY interf inactive
CC(=O)O[C@H]1[C@H](OC(C)=O)C[C@]2(OC(C)=O)C[C@H]1OC2=O	none (no result: DAGLB inhibitor)
Cc1onc(-c2ccccc2)c1C(=O)NC(=S)NNC(=O)c1cc(-c2ccc(F)cc2)n[nH]1	sPLA2-III inh 29 | hGIII sPLA2 conf 41 | BODIPY interf inactive
CCOC(=O)Cc1c(C)nc(N)[nH]c1=O	none
O=C(NNc1nc2c(F)cccc2s1)C1COc2ccccc2O1 (stereo not drawn)	none
C=CCOC(=O)C(CO)NC(=O)CCCC(=O)O (stereo not drawn)	none (no result: DAGLB inhibitor)
CCCCNC(=S)NNC(=O)CCn1nc(C)c(Br)c1C	none
C=CCN=c1scc(-c2ccco2)n1/N=C/c1ccc(O)c(O)c1O	sPLA2-III inh 24 | hGIII sPLA2 conf 37 | BODIPY interf inactive | BODIPY interf DR inactive
O=C1c2ccccc2C(=O)c2c1ccc(O)c2O	sPLA2-III inh 21.4 | hGIII sPLA2 conf inactive | BODIPY interf inactive
COC(=O)[C@H](C)NC(=O)[C@@H]1CCCN1C(=O)CNP(=O)(OCc1ccccc1)OCc1ccccc1	none (no result: DAGLB inhibitor)
CC1=CC(=O)C(C(C)C)=C/C1=N/OC(=O)c1cccc([N+](=O)[O-])c1	none
Cc1onc(C(=O)N2CCOCC2)c1[N+](=O)[O-]	none
NC1=[N+](Cc2ccccc2)C(Cc2ccccc2)C2C(=C3CCCCC3n3c(=O)n(-c4ccccc4)c(=O)n32)N1 (stereo not drawn)	none (no result: DAGLB inhibitor)
CC(C)CCNC(=S)Nc1ccccc1F	sPLA2-III inh 20 | hGIII sPLA2 conf inactive | BODIPY interf inactive
C=CS(=O)(=O)N(Cc1ccc(C)cc1)[C@@H](CO)C(=O)OC	none (no result: DAGLB inhibitor)
CSCCC(NC(=O)COc1ccccc1)C(=O)N(C)CC(=O)Nc1c(C)cccc1C (stereo not drawn)	sPLA2-III inh 21 | hGIII sPLA2 conf inactive | BODIPY interf inactive
CC(C)C[C@@H]1COc2cccc(N3CCCC3)c2S(=O)(=O)N1C	none (no result: DAGLB inhibitor)
Cc1cccc(/C=N/Nc2ccc3ccccc3n2)c1	sPLA2-III inh 23 | hGIII sPLA2 conf inactive | BODIPY interf inactive
COc1ccc(CN2C/C(=C/C3=CCCCC3)N(C(=O)OCc3ccccc3)C2=N)c(OC)c1	none (no result: DAGLB inhibitor)
CCOc1cc(CNc2ncc(-c3ccc(OC)cc3)n2C)ccc1O	sPLA2-III inh 20 | hGIII sPLA2 conf inactive | BODIPY interf inactive
CC(C)(C)OC(=O)N1CCN(C(=O)c2[nH]cnc2C(=O)N[C@@H](Cc2ccccc2)C(=O)OCc2ccccc2)CC1	none
CCC(=O)Nc1ccc(C(=O)NCc2ccccn2)cc1	sPLA2-III inh 20.3 | hGIII sPLA2 conf inactive | BODIPY interf inactive
S=C1NCN(C2CCCCC2)CN1CCc1ccccc1	sPLA2-III inh 22 (no result: DAGLB inhibitor) | hGIII sPLA2 conf 20 | BODIPY interf inactive
Cc1ccc2c(c1)c1c3n2CCN(CC#N)C3CCC1 (stereo not drawn)	sPLA2-III inh 22 | hGIII sPLA2 conf inactive | BODIPY interf inactive
COC(=O)c1cc2sccc2n1CC(=O)Nc1ccc(OC)c(OC)c1OC	none
Cc1ccccc1NC(=O)Nc1nc(C(N)c2ccccc2)cs1 (stereo not drawn)	sPLA2-III inh 22 (no result: DAGLB inhibitor) | hGIII sPLA2 conf inactive | BODIPY interf inactive
COc1cccc(-n2c(N)c(C#N)c3ccc([N+](=O)[O-])cc3c2=O)c1	sPLA2-III inh 25.8 (no result: DAGLB inhibitor) | hGIII sPLA2 conf inactive | BODIPY interf inactive
C1CCCCCC2(CCCCC1)OCC(CN1CCOCC1)O2 (stereo not drawn)	none
CC(=O)Nc1ccc(S(=O)(=O)N/N=C/c2cccnc2)cc1	none
